# Measurements from the supplement of paper PMC13380429.
# Values without a mark were called inactive.
# System: Vero E6 infected with SARS-CoV-2
# Experiment: inhibition of SARS-CoV-2 cytopathic effect; higher = more antiviral protection, active = above 15
# Conditions: 1 nM; 48 h
row,SMILES,inhibition of SARS-CoV-2 cytopathic effect [%]
1,Oc1ccc2[nH]cc(C3=CCNCC3)c2n1,6.34
2,CC(=O)Nc1ccc(C(=O)O)cc1 [acedoben],-1.13
3,O=C(Oc1ccccc1C(=O)O)c1ccccc1O [sasapyrine],-6.73
4,CC[C@]12CCCN3CCc4c(n(c5ccccc45)[C@@](O)(C(=O)OC)C1)[C@@H]32 [vincamine],0.28
5,Cc1cn([C@H]2C=C[C@@H](CO)O2)c(=O)[nH]c1=O [stavudine],-1.15

# Same assay, conditions: 8.33 nM; 48 h
row,SMILES,inhibition of SARS-CoV-2 cytopathic effect [%]
1,C[C@@H](N[C@H]1CCCC[C@@H]1NC(=O)c1ccc(Cl)cc1)c1cccc2ccccc12 [Calhex-231],-0.88
2,CC(C)Oc1ccc(-c2nc(-c3cccc4c3CC[C@H]4NCCC(=O)O)no2)cc1C#N,-1.13
3,CC(C)(C(=O)O)c1ccc(C(=O)CCCN2CCC(OC(c3ccccc3)c3ccccc3)CC2)cc1 [carebastine],-1.16
4,CCCCCCCCCCCCCCCC(=O)OC(C)C [isopropyl-palmitate],-0.59
5,Cc1cccn2c(=O)c(/C=C(\C#N)c3nc4ccccc4s3)c(Oc3ccc(F)cc3)nc12,0.91
6,Cc1ccccc1C(C(=O)NC1CCCCC1)N(C(=O)Cn1ccnc1C)c1cccc(F)c1 (stereo not given),-1.8
7,NC1=NCC2c3ccccc3Cc3ccccc3N12 (stereo not given) [epinastine],-1.14
8,CCC1(c2c[nH]cn2)Cc2ccccc2C1 [atipamezole],2.54
9,COc1cc(O)c(C(=O)c2ccccc2)cc1S(=O)(=O)O [sulisobenzone],1.76
10,O=C([O-])CN1CCN(CC(=O)[O-])CCN([C@H](CO)[C@H](O)CO)CCN(CC(=O)[O-])CC1.[Gd+3] (racemic) [gadobutrol],1.41
11,c1cnc2c([O][Ga]([O]c3cccc4cccnc34)[O]c3cccc4cccnc34)cccc2c1 [gallium-triquinolin-8-olate],1.56
12,CN(C)CC[C@H](CSc1ccccc1)Nc1ccc(S(=O)(=O)NC(=O)c2ccc(N3CCN(Cc4ccccc4-c4ccc(Cl)cc4)CC3)cc2)cc1[N+](=O)[O-],-0.39
13,CCOC(=O)[C@@](C)(N)Cc1ccc(O)c(O)c1 [methyldopate],1.54
14,O=C1NCCN1c1ncc([N+](=O)[O-])s1 [niridazole],-2.07
15,COc1ccc(C(=O)NCc2cccnc2)cc1C(=O)NCc1cccnc1 [picotamide],2.62
16,CNc1cc2[nH]c(=O)n(-c3ccc(NC(=O)NS(=O)(=O)c4ccc(Cl)s4)cc3)c(=O)c2cc1F [elinogrel],1.24
17,COc1cc(C[C@H]2C(=O)OC[C@@H]2Cc2ccc(OC)c(OC)c2)ccc1O [arctigenin],0.36
18,CCN(CC)C(=O)/C(C#N)=C/c1cc(O)c(O)c([N+](=O)[O-])c1 [entacapone],-1.7
19,NS(=O)(=O)c1cc2c(cc1Cl)N=C(CSCc1ccccc1)NS2(=O)=O [benzthiazide],0.15
20,O=c1sn(-c2cccc3ccccc23)c(=O)n1Cc1ccccc1 [tideglusib],-1.6

row,SMILES,inhibition of SARS-CoV-2 cytopathic effect [%]
1,C#C[C@]1(OC(=O)CCCCCC)CC[C@H]2[C@@H]3CCC4=CC(=O)CC[C@@H]4[C@H]3CC[C@@]21C [norethisterone-enanthate],0.16
2,O=C(O)C(O)C(O)C(=O)O (stereo not given) [tartaric-acid],-4.25
3,O[C@H]1CC[C@H](Nc2nc(-c3ccccc3)nc3[nH]ccc23)CC1,-3.12
4,O=C(NCC(=O)N1CCCC1)Nc1ccc2cnccc2c1,0.25
5,CC1(C)NC(=O)N(c2ccc([N+](=O)[O-])c(C(F)(F)F)c2)C1=O [nilutamide],1.17
6,CC(=O)CC(=O)O [lithium-acetoacetate],-0.05
7,Cc1ncc(Cl)cc1NCc1ccc(C(=O)N[C@@H](CC2CCCC2)C(=O)NC2CC2)s1,0.35
8,CCCC(=O)Nc1cccc(NC(=O)c2ccccc2Br)c1,1.45
9,CCCCCCCCCCCCCCOc1ccc(C(=O)O)o1,0.74
10,Cn1c(-c2ccccc2)nnc1S(C)(=O)=O,-0.41
11,CCCOc1ccc2[nH]c(NC(=O)OC)nc2c1 [oxibendazole],-0.7
12,CC[N+]1(C)CCCC(OC(=O)C(O)(c2ccccc2)c2ccccc2)C1 (stereo not given) [pipenzolate],-0.02
13,CCCn1c(=O)c2[nH]c(-c3cnn(Cc4cccc(C(F)(F)F)c4)c3)nc2n(CC)c1=O,1.19
14,C[n+]1cccc(C(=O)[O-])c1 [trigonelline],3.85
15,O=C(O)Cc1sc(-c2ccccc2)nc1-c1ccc(Cl)cc1 [fentiazac],-2.64
16,Oc1ccc2[nH]cc(C3=CCNCC3)c2n1,6.88
17,CC(=O)Nc1ccc(C(=O)O)cc1 [acedoben],3.16
18,O=C(Oc1ccccc1C(=O)O)c1ccccc1O [sasapyrine],-8.94
19,CC[C@]12CCCN3CCc4c(n(c5ccccc45)[C@@](O)(C(=O)OC)C1)[C@@H]32 [vincamine],2.12
20,Cc1cn([C@H]2C=C[C@@H](CO)O2)c(=O)[nH]c1=O [stavudine],2.97
